According to PubChem BioAssay (NCI):
Values joined by “and” are separate entries in the source; they are usually repeats but may differ in a detail not shown here. Equal entries are not always repeated. This is part of a sample that, as a whole, favours compounds with a hit. Of some 83,000 tested, about 20% had one in any assay.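 The test compound was applied at a single concentration to cells in 96-well plates for 48 hours, and percent growth was recorded.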 A number with no mark means an inactive call. Active and inactive are the calls of the source. Rule for the calls: active = growth percent below 10; inactive = the rest.

These molecules were tested on MDA-MB-468 breast (assay: NCI-60 one-dose screen, 48 h (100 = growth as untreated, 0 = no growth, -100 = all killed)). Settings: 10 µM unless noted.

Row | Structure (SMILES) | growth
1 | COc1ccc(CCn2cnn3c(=O)c4ccccc4nc3c2=O)cc1OC | 93.5% and 94.3%
2 | COc1cccc(CC(C)=C(c2ccc(OCCCN(C)C)cc2)c2ccc(OCCCN(C)C)cc2)c1 | -83.4% (active)
3 | FC(F)(F)c1ccc(-c2cnc(-n3cc(COCCN4CCCCC4)nn3)nc2NC2CCCCCC2)cc1 | 16.1%
4 | Cc1[nH]nc2ccc(-c3nc4cnc(N5CCN(C)CC5)cn4c3Nc3ccc(F)cc3Br)cc12 | 56.2%
5 | COc1ccc(Nc2nc(-c3cc(O)c(C)c(C)c3O)cs2)cc1 | -6.65% (active)
6 | COc1ccc2nc3cc(Cl)ccc3c(N3CCN(c4nccc(Nc5ccc(Cl)cc5)n4)CC3)c2c1 | 82.8%
7 | COc1ccc(Cn2cc3c(c2-c2cc(OC)c(OC)c(OC)c2)CCc2c(CN4CCCC4)noc2-3)cc1 | 50.7%
8 | COc1cc2c(cc1O)CCc1cc(O)cc(OC)c1-2 | 98%
9 | CC[N+](CCCCCCCCCC[N+](CC)(c1ccccn1)c1ccccn1)(c1ccccn1)c1ccccn1 | -1.91% (active)
10 | COc1cc(C2CC(=O)Nc3c2c(C)nn3-c2nc3ccccc3[nH]2)cc2c1OCC(=O)N2 (stereo not given) | 57.1%
11 | Nc1nc(-c2cccc([N+](=O)[O-])c2)c(N=Nc2ccc(Br)cc2)s1 | -45.7% (active)
12 | COc1ccc(C(=O)Cn2c(C(=O)c3ccccc3)nc3ccccc32)cc1 | 2.35% (active)
13 | COc1cc(/C=C/c2cc(/C=C/c3ccc(O)c(OC)c3)n(C(=O)Cc3ccccc3)n2)ccc1O | -4.29% (active)
14 | C=C(C)[C@@H]1CC[C@]2(C(=O)N=C=S)CC[C@]3(C)[C@H](CC[C@@H]4[C@@]5(C)CCC(=O)C(C)(C)[C@@H]5CC[C@]43C)[C@@H]12 | 11.2%
15 | Cc1cccc(/C=C2\CN(C(=O)OC(C)(C)C)C/C(=C\c3cccc(C)c3)C2=O)c1 | 103%
16 | COc1ccc(-c2no[n+]([O-])c2Nc2ccccc2Br)cc1 | 93.3%
17 | COc1ccc(-c2nnc(SCC(=O)Nc3ccc(C(=O)/C=C/c4cc(OC)c(OC)c(OC)c4)cc3)n2-c2ccccc2)cc1OC | -14.2% [100 µM] (active)
18 | CN1CCN(Cc2ccc(NC(=O)c3cncc(C#Cc4ncc5ccccn45)c3)cc2C(F)(F)F)CC1 | 36.5%
19 | COc1cccc(-c2nn(-c3ccccc3)cc2-c2ccnc(N3CCN(C(=O)c4ccccc4)CC3)c2)c1 | 82.3%
20 | CC(C)N(CCNc1nc(C(Cl)(Cl)Cl)nc2cc(Cl)ccc12)C(C)C | -50% (active)

Row | Structure (SMILES) | growth
21 | COC(=O)/C(CCC=C(C)C)=C1\[C@@H](OC(C)=O)C[C@@]2(C)[C@H]1C/C(=N/O)[C@H]1[C@@]3(C)CC/C(=N\O)[C@@H](C)[C@@H]3CC[C@@]12C | 96.8%
22 | C=CC(=O)N[C@H](/C=C/C(=O)OCC)Cc1ccc(-c2cc(Cl)cc(Cl)c2)cc1 | 88%
23 | CC12CCCCC1C(C(N)=O)C(=O)O2 (stereo not given) | 122%
24 | CNC(=O)c1cc(Oc2ccc3nc(NC(=O)c4cc(C(F)(F)F)cc(C(F)(F)F)c4)sc3c2)ccn1 | 23%
25 | CCC(C)(C)C(=O)O[C@H]1C[C@@H](C)C=C2C=C[C@H](C)[C@H](CC[C@@H]3CC=CC(=O)O3)[C@H]21 | 52.1%
26 | COC(=O)[C@]12CC[C@@H](C)[C@H](C)[C@@H]1C1=CC[C@@H]3[C@@]4(C)CC(=O)[C@H](O)[C@@]5(C)COC(=C45)C[C@@]3(C)[C@]1(C)CC2 | -83.9% (active)
27 | C=CCC(CCC(CC=C)C(=O)OCC)C(=O)OCC (stereo not given) | 108%
28 | NC(=NCCCC1(c2ccccc2)CCCC1)Nc1ccc(Cl)cc1 | -83.1% (active)
29 | CC(=O)OCC1CCC(COC(C)=O)CC1 (stereo not given) | 110%
30 | NS(=O)(=O)c1ccc(-n2nc(-c3ccc(Cl)cc3)ccc2=O)cc1 | 56.9%
31 | C/C(=C\C(=O)c1ccc(Cl)cc1)c1ccc(Cl)cc1 | 5.65% (active)
32 | Cc1cc(N2CCOCC2)nc(NCc2cc(Nc3ccnc4cc(Cl)ccc34)ccc2F)n1 | -71.9% (active)
33 | CCOC(=O)C1CC(=O)c2cc(OC)c(OC)cc2C1 (stereo not given) | 84.9%
34 | O=C(O)COc1ccc(Cl)c(Cl)c1 | 99.5%
35 | Cn1c(=O)c2c(nc(N3CCCC3)n2C)n(C)c1=O | 99.5%
36 | O=S(=O)(NCCNc1cc(-c2c(-c3cccc(O)c3)nc3sccn23)ccn1)c1ccc(Br)cc1 | 47.7%
37 | O=C(/C=C/c1ccc(Br)cc1)c1ccc(-n2cc(CN3CCN(c4cc5c(cc4F)c(=O)c(C(=O)O)cn5C4CC4)CC3)nn2)cc1 | 92.2%
38 | COc1ccc(-c2cc(-c3ccc(OC)c(OC)c3)nc(SCCCCCC(=O)NO)n2)cc1 | 54.8%
39 | COc1ccc(N2CCC(=S)NC2=S)cc1 | 97.7%
40 | COc1ccc(/C=C2\COc3ccc(O)c(O)c3C2=O)c(OC)c1OC | 7.7% (active)
